Test [1] deals with Plasmodium falciparum Sir2 (PF13_0152, Sir2A). As to the kind of experiment: pfSir2 binders on small-molecule microarrays, primary screen, biochemical, small-molecule microarray, 635 nm fluorescence (AID 1098).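 Further: score merges spot fluorescence intensity with its signal-to-noise ratio.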 The conditions noted are these: small-molecule microarray binding, fluorescence 635 nm; higher = more signal.
Test [2] is described as follows: small-molecule microarray binders of probe aDKK1, primary screen, biochemical, biotinylated probe, 635/667 nm fluorescence (AID 1099).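 Further: score merges 667nm spot fluorescence with signal to noise across triplicate slides.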 The conditions noted are these: higher = more signal.
A short description of test [3]: small-molecule microarray binders of probe aCHRDL2, primary screen, biochemical, biotinylated probe, 635/667 nm fluorescence (AID 1100). The conditions noted are these: higher = more signal.
A short description of test [4]: splicing luciferase reporter signal modulators, primary screen, spliceosome inhibition project, cell-based, HEK293, splice +/- reporter (AID 1101).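 Further: HEK293 cells carrying a splicing-competent luciferase reporter gene; test concentration not given here.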 The conditions noted are these: luminescence, 24 h, higher = more signal, called active from +8 up or from −8 down.
Test [5] concerns the target Fibroblast growth factor 10 (Homo sapiens) (UniProt O15520). In words: FGF10 binders on small-molecule microarrays, primary screen, biochemical, small-molecule microarray, 635 nm fluorescence (AID 1102). The conditions noted are these: FGF10 binding, fluorescence 635 nm, higher = more signal.
For test [6], the system named is glycogen synthase kinase-3 (GSK3A per assay name; protocol says GSK3B). As to the kind of experiment: GSK3 binders on small-molecule microarrays, primary screen, biochemical, small-molecule microarray, 635 nm fluorescence, GSK3A (AID 1103). Further: the record names both GSK3A and GSK3B. To be noted: small-molecule microarray binding, fluorescence 635 nm; higher = more signal.
Test [7] addresses Epidermal growth factor receptor (Homo sapiens) (UniProt P00533). As to the kind of experiment: EGFR binders on small-molecule microarrays, primary screen, biochemical, small-molecule microarray, 635 nm fluorescence (AID 1104).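 Further: score merges 667 nm emission intensity with spot signal to noise over triplicate slides.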 The conditions noted are these: EGFR binding, higher = more signal.
For test [8], the target named is Follistatin-related protein 3 (Homo sapiens) (UniProt O95633). In words: FSTL3 binders on small-molecule microarrays, primary screen, biochemical, small-molecule microarray, 635 nm fluorescence (AID 1105).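 Further: score merges emission near 667 nm and signal to noise per printed spot across three slides.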 The conditions noted are these: FSTL3 binding, higher = more signal.
Sequence of Follistatin-related protein 3 (Homo sapiens) (O95633 whole entry, looked up): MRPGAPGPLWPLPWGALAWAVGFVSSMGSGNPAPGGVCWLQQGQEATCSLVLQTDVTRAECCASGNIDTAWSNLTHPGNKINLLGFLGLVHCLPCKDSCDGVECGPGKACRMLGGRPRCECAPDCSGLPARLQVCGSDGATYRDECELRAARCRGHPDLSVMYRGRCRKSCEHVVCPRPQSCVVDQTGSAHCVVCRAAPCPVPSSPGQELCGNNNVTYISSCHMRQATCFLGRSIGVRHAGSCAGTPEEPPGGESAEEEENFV
In test [9] the target is Dickkopf-related protein 1 (Homo sapiens) (UniProt O94907). As to the kind of experiment: DKK1 binders on small-molecule microarrays, primary screen, biochemical, small-molecule microarray, 635 nm fluorescence scan (AID 1106).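 Further: score merges emission near 667 nm with signal to noise over three replicate slides.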 To be noted: DKK1 binding, higher = more signal.
Sequence of Dickkopf-related protein 1 (Homo sapiens) (O94907 whole entry, looked up): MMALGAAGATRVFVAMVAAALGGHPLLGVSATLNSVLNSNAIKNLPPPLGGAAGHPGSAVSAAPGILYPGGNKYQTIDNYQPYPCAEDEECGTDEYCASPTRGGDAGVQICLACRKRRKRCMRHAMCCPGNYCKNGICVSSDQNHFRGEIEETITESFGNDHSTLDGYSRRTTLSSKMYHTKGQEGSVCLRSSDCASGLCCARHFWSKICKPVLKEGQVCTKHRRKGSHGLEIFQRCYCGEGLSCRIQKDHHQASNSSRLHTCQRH
Test [10] concerns Inhibin beta A chain (activin A). As to the kind of experiment: INHBA (activin A) binders on microarrays, primary screen, biochemical, small-molecule microarray, 635 nm fluorescence scan (AID 1107).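 Further: mouse activin A protein probed at 4.33 µg/mL on printed slides; score merges bound-protein fluorescence near 667 nm with spot signal-to-noise.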 To be noted: small-molecule microarray binding, higher = more signal.
Test [11] concerns Human papillomavirus type 1a protein E7 (residues 44-93). As to the kind of experiment: HPV1a E7 fragment binders on microarrays, primary screen, biochemical, small-molecule microarray, residues 44-93, 635 nm fluorescence (AID 1108).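 Further: E7 fragment applied at 1 µg/mL in TBST for 1 h at 4 C; score combines spot fluorescence with its signal to noise ratio.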 The conditions noted are these: small-molecule microarray binding, fluorescence 635 nm; higher = more signal.
A short description of test [12]: modulators of HCV replicon luciferase signal, primary screen, HCV replication inhibitor project, Huh7 cells, luciferase reporter (AID 1109).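 Further: huh7 hepatoma cells harbouring a luciferase neomycin HCV replicon reporter; luciferase luminescence as measure of HCV replicon replication; test concentration not given here.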 The conditions noted are these: 48 h, higher = more signal. Background: In antiviral work, replicon cells carry a viral genome segment that copies itself.
Test [13] has as its target Left-right determination factor 2 (Homo sapiens) (UniProt O00292). As to the kind of experiment: LEFTY2 binders on small-molecule microarrays, primary screen, biochemical, small-molecule microarray, 635 nm fluorescence scan (AID 1110). To be noted: LEFTY2 binding, higher = more signal.
The target in test [14] is Calmodulin-1 (Homo sapiens) (UniProt P0DP23). In words: CALM1 binders on microarrays, EGTA buffer, profiling panel, biochemical, small-molecule microarray, Cy5-labelled CALM1 (AID 1111).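 Further: labelled calmodulin applied in Tris saline Tween buffer holding calcium plus EGTA and DTT.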 To be noted: Cy5-CALM1 binding fluorescence, higher = more signal.
Test [15] shares this target. As to the kind of experiment: calcium-bound CALM1 binders on microarrays, profiling panel, artefact control for SMM control-protein annotation, biochemical, small-molecule microarray, Cy5-labelled CALM1, plus calcium (AID 1112).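 Further: score merges spot fluorescence with signal to noise from triplicate slides.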 To be noted: Cy5-CALM1 binding fluorescence, higher = more signal.
Test [16] in a line: small-molecule microarray binders of probe aWnt5a, primary screen, biochemical, biotinylated probe, 635/667 nm fluorescence (AID 1113).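 Further: score merges 667 nm fluorescence intensity with signal-to-noise per printed feature.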 The conditions noted are these: higher = more signal.
Test [17] in a line: small-molecule microarray binders of probe aShh, primary screen, biochemical, biotinylated probe, 635/667 nm fluorescence (AID 1114).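 Further: probe is biotin-labelled aShh protein from a stem cell growth factor screen; measures binding of labelled protein to compounds printed on the slide; score merges feature fluorescence at 667 nm with signal-to-noise.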 The conditions noted are these: higher = more signal.
Test [18] is described as follows: small-molecule microarray binders of probe aNog, primary screen, biochemical, biotinylated probe, 635/667 nm fluorescence (AID 1115).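 Further: probe is biotinylated aNog protein used at 0.15 µg/mL for 1 h at 4 C; z-score combines 667 nm fluorescence of each spot with its signal to noise.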 To be noted: higher = more signal.
Test [19] concerns the target Torsin-1A-interacting protein 1 (Homo sapiens) (UniProt Q5JTV8). In words: LAP1 binders from COS7 cell lysate, primary screen, small-molecule microarray, 635/667 nm fluorescence (AID 1116). To be noted: COS7-hLAP1 lysate binding, 635 nm fluorescence, higher = more signal.
For test [20], the target named is Alpha-bungarotoxin (Bungarus multicinctus) (UniProt P60615). In words: alpha-bungarotoxin binders on microarray, profiling panel, artefact control for SMM control protein annotation, biochemical, small-molecule microarray, Alexa647 label, 635/667 nm fluorescence (AID 1117). The conditions noted are these: alpha-BTX-A647 binding fluorescence, higher = more signal.
Sequence of Alpha-bungarotoxin (Bungarus multicinctus) (P60615 whole entry, looked up): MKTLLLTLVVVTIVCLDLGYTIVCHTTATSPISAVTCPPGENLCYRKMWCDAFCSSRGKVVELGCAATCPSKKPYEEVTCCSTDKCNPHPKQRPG

Active and inactive are the calls of the source.

The values below come from PubChem BioAssay.

Sequence of Torsin-1A-interacting protein 1 (Homo sapiens) (Q5JTV8 whole entry, looked up): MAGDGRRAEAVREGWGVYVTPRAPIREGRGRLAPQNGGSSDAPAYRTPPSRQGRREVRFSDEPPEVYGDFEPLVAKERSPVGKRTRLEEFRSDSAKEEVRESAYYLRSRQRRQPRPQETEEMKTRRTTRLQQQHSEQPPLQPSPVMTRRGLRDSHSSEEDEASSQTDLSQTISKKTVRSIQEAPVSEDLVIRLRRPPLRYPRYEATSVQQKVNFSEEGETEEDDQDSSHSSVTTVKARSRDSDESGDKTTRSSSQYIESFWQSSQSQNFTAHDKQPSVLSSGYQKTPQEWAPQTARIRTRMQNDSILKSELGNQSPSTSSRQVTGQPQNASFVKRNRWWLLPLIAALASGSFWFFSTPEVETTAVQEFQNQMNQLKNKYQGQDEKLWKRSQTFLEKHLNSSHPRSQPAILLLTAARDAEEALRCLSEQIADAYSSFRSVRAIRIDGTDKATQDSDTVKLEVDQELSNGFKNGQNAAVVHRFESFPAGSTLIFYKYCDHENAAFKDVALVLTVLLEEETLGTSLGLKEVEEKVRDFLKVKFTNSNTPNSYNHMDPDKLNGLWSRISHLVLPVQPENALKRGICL
Sequence of Epidermal growth factor receptor (Homo sapiens) (P00533 whole entry, looked up): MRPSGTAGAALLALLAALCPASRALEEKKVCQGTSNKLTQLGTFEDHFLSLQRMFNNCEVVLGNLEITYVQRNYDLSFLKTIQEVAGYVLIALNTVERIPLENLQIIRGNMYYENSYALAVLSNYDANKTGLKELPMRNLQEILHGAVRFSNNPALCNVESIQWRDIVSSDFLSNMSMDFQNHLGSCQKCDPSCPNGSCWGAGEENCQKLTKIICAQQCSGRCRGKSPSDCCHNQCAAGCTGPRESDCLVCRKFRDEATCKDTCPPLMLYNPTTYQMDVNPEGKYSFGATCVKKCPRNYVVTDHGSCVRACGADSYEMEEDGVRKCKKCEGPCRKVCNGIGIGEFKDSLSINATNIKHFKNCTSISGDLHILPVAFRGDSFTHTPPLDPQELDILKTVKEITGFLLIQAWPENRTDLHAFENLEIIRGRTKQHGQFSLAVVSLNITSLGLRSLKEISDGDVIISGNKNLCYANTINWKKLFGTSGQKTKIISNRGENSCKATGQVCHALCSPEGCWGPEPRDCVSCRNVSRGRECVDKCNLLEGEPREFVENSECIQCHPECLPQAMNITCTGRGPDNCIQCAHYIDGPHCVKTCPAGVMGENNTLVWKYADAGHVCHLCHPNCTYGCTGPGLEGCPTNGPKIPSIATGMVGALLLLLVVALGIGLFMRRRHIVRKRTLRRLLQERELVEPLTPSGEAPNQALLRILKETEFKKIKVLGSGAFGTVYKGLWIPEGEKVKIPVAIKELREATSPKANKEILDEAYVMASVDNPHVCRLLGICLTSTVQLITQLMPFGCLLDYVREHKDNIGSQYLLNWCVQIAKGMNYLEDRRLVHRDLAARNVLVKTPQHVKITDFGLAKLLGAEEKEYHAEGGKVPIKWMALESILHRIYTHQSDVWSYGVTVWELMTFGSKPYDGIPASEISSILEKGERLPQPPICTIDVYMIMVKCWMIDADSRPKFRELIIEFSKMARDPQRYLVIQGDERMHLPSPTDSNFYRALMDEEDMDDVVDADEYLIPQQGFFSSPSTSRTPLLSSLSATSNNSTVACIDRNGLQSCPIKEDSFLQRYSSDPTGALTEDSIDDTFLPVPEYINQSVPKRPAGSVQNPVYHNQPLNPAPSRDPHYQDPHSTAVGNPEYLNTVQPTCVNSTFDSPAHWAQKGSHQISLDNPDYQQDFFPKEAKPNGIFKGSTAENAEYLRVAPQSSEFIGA
Sequence of Left-right determination factor 2 (Homo sapiens) (O00292 whole entry, looked up): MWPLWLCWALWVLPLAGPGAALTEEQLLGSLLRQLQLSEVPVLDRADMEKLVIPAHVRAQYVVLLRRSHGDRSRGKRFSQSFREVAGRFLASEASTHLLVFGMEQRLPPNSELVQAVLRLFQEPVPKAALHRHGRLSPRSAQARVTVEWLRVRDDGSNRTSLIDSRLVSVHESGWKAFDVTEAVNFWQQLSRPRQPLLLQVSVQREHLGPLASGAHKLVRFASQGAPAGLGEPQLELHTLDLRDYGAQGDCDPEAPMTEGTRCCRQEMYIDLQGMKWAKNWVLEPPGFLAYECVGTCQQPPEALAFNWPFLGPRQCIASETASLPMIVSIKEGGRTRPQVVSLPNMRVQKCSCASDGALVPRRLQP
Sequence of Fibroblast growth factor 10 (Homo sapiens) (O15520 whole entry, looked up): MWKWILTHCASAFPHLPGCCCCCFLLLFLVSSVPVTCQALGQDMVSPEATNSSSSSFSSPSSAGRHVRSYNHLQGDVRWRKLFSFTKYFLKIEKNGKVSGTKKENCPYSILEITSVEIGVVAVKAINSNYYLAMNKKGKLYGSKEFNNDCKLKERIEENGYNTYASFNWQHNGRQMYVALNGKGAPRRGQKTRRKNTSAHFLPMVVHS

Regarding `N#Cc1ccc(NN2C(C(O)C3CCCCC3)C=CC3C(=O)N(c4ccccc4)C(=O)C32)cc1` (stereo not given), the composite z-score in [1] is 0.908; in [2], 0.458; in test [3], 0.811; in test [5], 1.09; in [6], 1.3; in [7], -0.0355. Moreover, the composite z-score was 1.28 in test [8]; -0.547 in test [9]; 0.249 in test [10]; 1.48 in test [11]; 0.0137 in [13]; 1.82 in [14]. The composite z-score in test [15] is 0.779; in test [16] it was 0.0859; in test [17], 0.294; in [18], 1.32; in test [19], -0.102; in test [20] it was 1.09. Also, the z-score in test [4] was 1.23 (inactive); in test [12], -0.785.
In the case of `C[C@H]1NC(=O)[C@H](Cc2ccccc2)NC(=O)[C@@]23C(=O)N[C@@H](Cc4ccccc4)C2[C@H](C)[C@@]2(C)O[C@H]2C3/C=C/C/C=C\CNC1=O` (stereo not given in full), the composite z-score in [1] is 0.444; in [2], -0.245; in test [3] it was -0.471; in test [5], -0.354; in [6] it was -1.16; in test [7] it was 0.203. Also, the composite z-score in test [8] was -0.0523; in test [9], 0.461; in test [10], 1.45; in test [11], -0.794; in test [13] it was 0.133; in test [14] it was -0.638. Also, the composite z-score in test [15] is -0.859; in test [16], -0.146; in test [17], -0.324; in [18] it was -0.429; in [19] it was -0.214; in test [20] it was -0.407. Further, the z-score in test [4] was 0.587 (inactive); in [12], 0.136.
Take `Cc1ccc(S[C@]2(C(=O)NC3CC3)CC(=O)N(C3CCCCC3)[C@@H]2c2ccc(CO)cc2I)cc1`: the composite z-score in test [1] is 1.19; in test [2], 0.198; in test [3], 0.259; in test [5] it was 0.796; in test [6] it was 0.52; in [7] it was 0.396. The composite z-score was determined as 1.18 in test [8]; 0.0553 in test [9]; 0.0315 in test [10]; 1.43 in test [11]; 0.0327 in [13]; 0.224 in [14]. For the same compound, the composite z-score was 0.406 in test [15]; -0.154 in test [16]; -0.304 in test [17]; 0.45 in [18]; -0.0758 in test [19]; 0.874 in test [20]. For the same compound, the z-score was -0.575 (inactive) in [4] and -2.79 in [12].
With `CCCCC=C[C@@H](NC(=O)c1cccs1)c1ccccc1`, the composite z-score in [1] is -0.15; in test [2], -0.0451; in [3] it was 0.359; in test [5], 0.44; in test [6], 0.476; in test [7] it was -0.273. Further, the composite z-score was -0.171 in test [8]; 0.13 in test [9]; 0.764 in test [10]; 0.861 in test [11]; -0.286 in test [13]; 0.524 in [14]. Moreover, the composite z-score in [15] was 0.906; in test [16], -0.124; in [17], 0.166; in test [18], -0.269; in test [19], 0.159; in [20] it was 0.748. The z-score is -3.77 (inactive) in test [4] and -2.74 in [12].
As for `C=CCC(OC(C)=O)[C@@H]1[C@@H](N(Cc2ccc(-c3ccccc3)cc2)C(=O)Cc2ccc(OC)cc2)c2cc(OCCCO)ccc2N1C(=O)c1ccc2ccccc2n1` (stereo not given in full), the composite z-score in test [1] was -0.245; in test [2] it was -0.106; in test [3], 0.027; in test [5] it was -0.19; in test [6] it was -0.494; in test [7], 0.24. Further, the composite z-score was -0.0321 in test [8]; 0.37 in [9]; 1.48 in test [10]; -0.844 in test [11]; -0.259 in test [13]; 0.143 in [14]. Moreover, the composite z-score was 1.01 in [15]; 0.0259 in test [16]; -0.0553 in [17]; -0.0544 in test [18]; 0.589 in test [19]; 0.819 in [20]. Moreover, the values for the z-score in test [4] and in [12] were -1.33 (inactive) and -0.36, respectively.
